The whole screen tested about 300,000 compounds, of which about 37,000 (12%) were called active. No stated cut-off is given here; in the data, active means max response mostly above about 13% (no sharp cut-off); inactive means mostly below about 14%. For the sample, actives were picked, then their nearest neighbours and some compounds at random.
Assay: Cycloheximide Counterscreen for Small Molecule Inhibitors of Shiga Toxin; further: read at 38.3 µM for the half of the compounds with a filed dose; 0% is about no effect
Settings: cell reporter, cycloheximide protein synthesis inhibition counterscreen; active compounds read high
For `Cc1[nH]c2ccccc2c1C(=O)COC(=O)c1c(-c2ccccc2)noc1C`, the max response was -1.13% (inactive). In the case of `COc1ccc(N2CCN(CCNC(=O)Nc3cc(Cl)ccc3Cl)CC2)cc1`, the max response is reported as -4.73% (inactive). For `CCC(O)C1CCN(Cc2cn(-c3ccc(OC)cc3)nc2-c2cccc(F)c2)CC1` (stereo unspecified), the max response was 10.6% (active). In the case of `CC(C)[C@H](NC(=O)N1CCn2c1nc1ccccc12)C(=O)NCc1ccc2c(c1)OCO2`, the max response is reported as 7.58% (inactive). For `CC(=O)Nc1ccc(Nc2c([N+](=O)[O-])cc(S(C)(=O)=O)cc2[N+](=O)[O-])cc1`, the max response was -3.33% (inactive). For `Cc1ccsc1/C=N/n1c(=S)[nH]nc(C)c1=O`, the max response was -1.56% (inactive). In the case of `Cc1cc(/C=C2/C(=N)N3C(=NC2=O)SN=C3S(C)(=O)=O)c(C)n1-c1ccccc1`, the max response is reported as 28.8% (active). For `O=C(CCc1nnc2ccc(NCc3ccccc3Cl)nn12)NCC1CCN(C2CCCC2)C1` (stereo unspecified), the max response was -4.64% (inactive). In the case of `COc1ccc(NC(=O)CCn2ccnc2)c(OC)c1`, the max response is reported as -2.17% (inactive). With `Cc1cccc(N2CCN(S(=O)(=O)c3ccc(-c4cc(C)no4)s3)CC2C)c1` (stereo unspecified) the max response was -3.69% (inactive). In the case of `Cc1cc2oc(=O)cc(-c3ccccc3)c2c(C)c1/C=C/c1ccc(F)cc1`, the max response is reported as 11.8% (inactive). For `CC1CCc2sc(C(=O)N/N=C/C3CCCCC3)cc2C1` (stereo unspecified), the max response was 8.2% (inactive). For `COc1ccc(Cl)cc1-n1c(=S)sc2c(=O)n(-c3ccc(F)cc3)c(SCC(=O)O)nc21`, the max response was 0.929% (inactive). With `CCCCc1nc2cc(C(=O)N3CCCCC3CCO)ccc2o1` (stereo unspecified) the max response was 45.9% (active). For `Cc1nc(C(=O)N2CCCC(C(=O)c3ccc(Cl)cc3)C2)cs1` (stereo unspecified), the max response was 0.775% (inactive). For `COc1ccc2nc(SCc3ccccc3)nc(C)c2c1`, the max response was 55.9% (active). For `COC(=O)C1=C(C)N(C)C(=O)NC1c1ccc([N+](=O)[O-])o1` (stereo unspecified), the max response was -2.81% (inactive). For `CC(=O)c1sc(N/N=C\c2ccc(C)cc2)nc1C`, the max response was 48.9% (active). For `CCCCC(C(=O)NC(C)(C)C)N(Cc1ccccc1)C(=O)c1snc(C(N)=O)c1N` (stereo unspecified), the max response was -0.829% (inactive). With `Nc1nnc(SCn2nnc3ccccc3c2=O)s1` the max response was 13.9% (inactive). For `Cc1cc(=O)[nH]c(SCc2cccc(F)c2)n1`, the max response was 0.752% (inactive). With `CCn1c(CC(=O)Nc2ccccc2)nnc1SCC(=O)N1CCOCC1` the max response was -2.97% (inactive). With `Cc1nc(SCC(=O)c2ccccc2)c([N+](=O)[O-])[nH]1` the max response was -1.4% (inactive). For `CCOC(=O)C1=C(CCc2ccccc2)NC(=O)NC1c1ccc2ccccc2c1` (stereo unspecified), the max response was -1.16% (inactive). With `Cc1occc1C(=O)NNC(=S)NCC(C)C` the max response was -3.12% (inactive). With `COc1ccc(N(Cc2ccccc2)S(=O)(=O)c2cccc(C(=O)O)c2)cc1` the max response was -3.66% (inactive). For `COc1ccc(C(C(=O)NC(C)(C)C)N(C(=O)Cn2nnc3ccccc32)c2ccc(C(C)=O)cc2)cc1O` (stereo unspecified), the max response was 14.1% (active). In the case of `COC(=O)[C@@H]1CCCN1C(=O)c1cc(COc2cccc3cccnc23)on1`, the max response is reported as -3.11% (inactive). With `O=C(COc1ccccc1)Nc1ccc(C(=O)N2CCCC2)cc1` the max response was 37.5% (inactive). For `COc1ccc(NC(=O)COC(=O)c2ccncc2)c(OC)c1`, the max response was 0.0404% (inactive). In the case of `CCN(CC(=O)Nc1ccc2c(c1)OCO2)S(=O)(=O)c1ccccc1`, the max response is reported as -0.651% (inactive). With `O=C(CSc1ncnc2c1cnn2CCc1ccccc1)Nc1ccc(F)cc1` the max response was 2.37% (inactive). With `O=C(NCCCc1ccccc1)C(=O)c1c[nH]c2ccccc12` the max response was 14.7% (active). In the case of `Cn1nccc1NS(=O)(=O)c1ccc(F)cc1`, the max response is reported as 162% (active). With `S=C(NNC(=S)NC1CC2C=CC1C2)NC1CC2C=CC1C2` (stereo unspecified) the max response was 9.74% (inactive). In the case of `CC(=O)c1c(C)oc2ccc(NS(=O)(=O)c3ccc(C(=O)O)cc3)cc12`, the max response is reported as -0.66% (inactive). For `CCC(C)C(=O)Nc1ccccc1N1CCN(c2ccc(F)cc2)CC1` (stereo unspecified), the max response was 5.61% (inactive). In the case of `CC1CN(CC(=O)NC(C)c2ccccc2)CC(C)O1` (stereo unspecified), the max response is reported as -1.49% (inactive). In the case of `CC(=NCC1CCCO1)c1c(O)n(-c2ccccc2)c(=O)[nH]c1=O` (stereo unspecified), the max response is reported as 4.02% (inactive). In the case of `NNC(=O)COc1ccc(C2SCCS2)cc1`, the max response is reported as 5.31% (inactive). With `CCCn1c(SCC(=O)c2ccc3c(c2)OCCO3)nnc1C(C)C` the max response was 15.2% (active). For `CCc1cc(C(=O)c2ccc(OC)cc2)c(NC(=O)CN2CCN(C)CC2)s1`, the max response was -1.85% (inactive). In the case of `C[n+]1ccc(/C=C/c2c[nH]c3ccccc23)cc1`, the max response is reported as 0.857% (inactive). With `CCC(=O)N(CCc1ccccc1)Cc1cc2cc(C)ccc2[nH]c1=O` the max response was -3.02% (inactive). With `CC(=O)Nc1ccc(S(=O)(=O)N2CCN(CCCOc3cc(C)ccc3C)CC2)cc1` the max response was -1.97% (inactive). With `O=C(COc1cccc2ccccc12)Nc1cc(S(=O)(=O)N2CCOCC2)ccc1N1CCOCC1` the max response was 7.56% (inactive). In the case of `CN(c1ccc(OCC(=O)O)cc1)S(=O)(=O)c1ccc2ccccc2c1`, the max response is reported as -2.07% (inactive). With `O=C(Nc1ccc(S(=O)(=O)Nc2ncccn2)cc1)C12CC3CC(CC(C3)C1)C2` the max response was 1.99% (inactive). In the case of `Cc1ccc(NC(=O)Nc2cc(-c3ccccc3)nn2C)cc1Cl`, the max response is reported as 1.12% (inactive). With `Cc1ccccc1Nc1nc(N)nc(CSc2ccccc2)n1` the max response was 67% (active). With `O=C(Nn1c(SCc2ccc([N+](=O)[O-])cc2)nc2ccccc2c1=O)c1ccc(F)cc1` the max response was 116% (active). In the case of `S=C(NNC(=S)NC1CC2CCC1C2)NC1CC2C=CC1C2` (stereo unspecified), the max response is reported as 4.61% (inactive). With `C=C1CCN(C(CC(C)C)C(=O)NCc2cc(OC)c(OC)c(OC)c2)S(=O)(=O)c2ccccc21` (stereo unspecified) the max response was -2.25% (inactive). With `O=C(CSc1nnnn1-c1ccc2c(c1)CCC2)Nc1ccc2c(c1)OCCO2` the max response was 22.4% (active). For `CCc1nn(CCCC(=O)Nc2ccc(C)c(C)c2)c(=O)c2cc3occc3n12`, the max response was 0.415% (inactive). With `CCC(C)(C)n1nnnc1C(c1ccc(OC)c(OC)c1)N1CCN(C(=O)c2ccco2)CC1` (stereo unspecified) the max response was -2.11% (inactive). In the case of `COc1ccc(N(CC(=O)NC2CCCCC2)S(=O)(=O)c2c(C)[nH]c(=O)[nH]c2=O)cc1`, the max response is reported as -1.68% (inactive). For `Brc1ccc2c(c1)[C@H]1OCC[C@H]1[C@@H](c1cccs1)N2`, the max response was 8.72% (inactive). With `COc1ccc(OC)c(/C(C)=N\NC(=O)c2cc3cc(Cl)ccc3n2C)c1` the max response was -5.13% (inactive). In the case of `O=C(CCc1nc2ccccc2c(=O)[nH]1)OCC(=O)c1cccc(Cl)c1`, the max response is reported as -1.24% (inactive). With `Cc1cnc(NC(=O)Cn2cnc3c2c(=O)n(C)c(=O)n3C)s1` the max response was -4.16% (inactive).

From PubChem BioAssay AID2314 (National Center for Advancing Translational Sciences (NCATS), 2010)
